The subject of the first test is Plasmodium falciparum. The experiment in a line: GSK_TCMDC: Inhibition of Plasmodium falciparum 3D7 in whole red blood cells, using parasite LDH activity as an index of growth. Test compounds present at 2uM. The format is functional.
By Inhibition is commonly meant the drop in the measured response relative to a control, in per cent. A lower Inhibition goes with a weak effect. `Cc1ccc(S(=O)(=O)Nc2ccc(Nc3nccc(Nc4cccc5[nH]ncc45)n3)cc2)cc1` returned an Inhibition of 90%.

`Cc1cc(NC(=O)c2ccco2)ccc1OC1CCN(Cc2ccccc2)CC1.O=C(O)C(F)(F)F`: the Inhibition is on record as 93%.

In turn, `C=CCC(C)n1ncc2c3c(N)nc(N)nc3ccc21` (stereo not given) gave an Inhibition of 93%.

In the case of `Cc1cc(-c2ccc(CNC3CCN(C)CC3)cc2)ccc1S(=O)(=O)NCc1ccccc1.O=C(O)C(F)(F)F`, the Inhibition is reported as 100%.

As for `NC(=O)c1cccc(-n2ccc3cc(CNC4Cc5ccccc5C4)ccc32)c1.O=C(O)C(F)(F)F`, the Inhibition was determined as 88%.

For `CC(C)=CCN1CCC(C(=O)Nc2ccc(-c3nc4ccccc4[nH]3)cc2)CC1`, the Inhibition amounted to 95%.

`Oc1c(CN2CCCC(C(F)(F)F)C2)cc(Cl)c2ccccc12` (stereo not given) returned an Inhibition of 94%.

`Cc1ccc(-c2nnc(-c3ccc(C(=O)NC4CCN(Cc5ccc(C#N)cc5)CC4)cc3)o2)cc1Br` yielded an Inhibition of 91%.

As for `COc1cc(C=C(C2=NC(=O)CS2)c2nc3cccnc3n2C)ccc1O`, the Inhibition was 89%.

The compound `O=c1cnc2ccc(F)cc2n1CCN1CCC(NCc2cc(-c3ccccc3)cs2)CC1` had an Inhibition of 91%.

As to `Cc1noc(C)c1-c1cccc(CNCc2ccc(-c3cccc(-c4nc5cccc(C)c5[nH]4)c3)cc2)c1.O=C(O)C(F)(F)F`, the Inhibition was 100%.

`CC(C)(C)OC(=O)n1cc(C2CCN(CCCC34CCCc5cccc(c53)NC4=O)CC2)c2ccncc21` (stereo not given) had an Inhibition of 92%.

For `C[C@H]1CN(Cc2cccc(-c3cc(CNC(=O)c4cccc(C(=O)c5ccc(Cl)c(Cl)c5)c4)ccc3F)c2)CCN1`, the Inhibition is on record as 85%.

Regarding `O=c1cc(NCCCNC2CCCc3c2ccc2ccccc32)[nH]c2ccccc12` (stereo not given), the Inhibition amounted to 94%.

`O=C(O)C(F)(F)F.c1cncc(CCNCc2cccc(-c3ccc(-c4nc5ccccc5[nH]4)s3)c2)c1`: the Inhibition worked out at 100%.

In turn, `CN(C)CC(O)C(c1ccccc1)c1ccc(Cl)cc1.O=C(O)CCC(=O)O` (stereo not given) gave an Inhibition of 99%.

As to `CCCCOc1cc2ncc(C(=O)OCC)c(O)c2cc1OCCCC`, the Inhibition came to 97%.

`CN(CCC(O)c1ccc(Cl)c(Cl)c1)CC1CC1C(=O)c1ccccc1` (stereo not given): the Inhibition is 98%.

Compound `O=C(Nc1ccccc1-c1nc2ccccc2s1)C(Cl)(Cl)Cl` showed an Inhibition of 97%.

Compound `CCCC(CNCc1cccc(C)c1)CNc1cc(=O)c2ccccc2[nH]1` (stereo not given) gave an Inhibition of 99%.

With `COc1ccc(Nc2nccc(NCCNC(=O)Nc3cc(C)ccc3C)n2)cc1`, the Inhibition was 85%.

Take `Cc1cc(N(CCN2CCCCC2)CCN2CCCCC2)nc(Nc2ccc(Cl)cc2)n1.Cl`: the Inhibition stood at 100%.

Turning to `CC(=O)N(Cc1nc(-c2cc(Cl)c(Cl)s2)cs1)c1c(C)cccc1C`, the Inhibition is listed as 98%.

Take `Cc1sc2ccc(Cl)cc2c1S(=O)(=O)Nc1ccc2nccc(N3CC(C)NC(C)C3)c2c1.Cl` (stereo not given): the Inhibition was 100%.

With `CCc1sc(CN(CCCNc2cc(=O)c3ccccc3[nH]2)Cc2sc(CC)c(Br)c2-c2ccsc2)c(-c2ccsc2)c1Br.Cl`, the Inhibition came to 99%.

On to `Cc1cc(N2CCCC2)nc(Nc2ccc(NC(=O)c3cccc(F)c3)cc2)n1`, for which the Inhibition is listed as 97%.

The compound `CCN(CC)CCNc1nccc(N(C)c2ccc(NC(=O)Nc3cc(C(F)(F)F)ccc3F)cc2)n1.O=C(O)C(F)(F)F` returned an Inhibition of 97%.

`COc1cccc(C(=O)Nc2ccc(Nc3nc(C)cc(N(C)C)n3)cc2)c1` registered an Inhibition of 92%.

`CS(=O)(=O)O.FC(F)(F)COc1ccc(CCNCCCCNCCc2ccc(OCC(F)(F)F)c3ccccc23)c2ccccc12`: the Inhibition amounted to 99%.

On to `CCCCC(CC)NC(=O)[C@H]1CNCCN1C(=O)CCCc1ccccc1.O=C(O)C(F)(F)F` (stereo not given in full), for which the Inhibition turned out to be 94%.

The compound `Cc1cc(CN2CCC(Nc3ncc(-c4ccsc4)c4nc(C(F)(F)F)ccc34)CC2)no1.Cl` had an Inhibition of 81%.

For `COc1ccc2[nH]ccc(=NN=Cc3ccccc3F)c2c1`, the Inhibition is 100%.

In turn, `Cc1onc(-c2ccc(Cl)cc2)c1-c1ccnn1S(=O)(=O)c1ccc(Cl)cc1` returned an Inhibition of 100%.

For the compound `O=C(O)C(F)(F)F.OCC1CCN(Cc2ccc(-c3ccc(-c4nc5cc(C(F)(F)F)ccc5[nH]4)s3)cc2)CC1`, the Inhibition is 100%.

With `Cc1cn(CC(=O)Nc2cccc(-c3cccc(-c4nc5cccc(C)c5[nH]4)c3)c2)c(=O)[nH]c1=O`, the Inhibition is on record as 100%.

`O=C(N[C@@H](Cc1ccccc1)C(=O)O)c1cc(-c2ccc(F)cc2)no1.O=C(N[C@@H](Cc1ccccc1)C(=O)O)c1conc1-c1ccc(F)cc1` came in with an Inhibition of 96%.

For `FC(F)(F)c1cccc(-c2cc(NCCCn3ccnc3)nc(-c3ccncc3)n2)c1`, the Inhibition amounted to 100%.

The compound `CCn1c(-c2cc(C)on2)nc2cnc(Oc3ccc(C(=O)N4CC(=O)N(C)C4C(C)(C)C)cc3)cc21` (stereo not given) returned an Inhibition of 81%.

Take `CCc1n[nH]c(C(=O)Nc2cccc(N3CCCC3)c2)c1C`: the Inhibition is 81%.

For the compound `Oc1ccc(Nc2nc(NCc3ccccc3)c3ccccc3n2)cc1`, the Inhibition is recorded as 100%.

In the next test the test system is Plasmodium falciparum. The experiment in a line: GSK_TCMDC: Inhibition of Plasmodium falciparum Dd2 in whole red blood cells, using parasite LDH activity as an index of growth. Test compounds present at 2uM. The format is functional.
In turn, `Cc1ccc(S(=O)(=O)Nc2ccc(Nc3nccc(Nc4cccc5[nH]ncc45)n3)cc2)cc1` showed an Inhibition of 5%.

As to `Cc1cc(NC(=O)c2ccco2)ccc1OC1CCN(Cc2ccccc2)CC1.O=C(O)C(F)(F)F`, the Inhibition came to 95%.

`C=CCC(C)n1ncc2c3c(N)nc(N)nc3ccc21` (stereo not given) came in with an Inhibition of 95%.

In the case of `Cc1cc(-c2ccc(CNC3CCN(C)CC3)cc2)ccc1S(=O)(=O)NCc1ccccc1.O=C(O)C(F)(F)F`, the Inhibition is given as 97%.

`NC(=O)c1cccc(-n2ccc3cc(CNC4Cc5ccccc5C4)ccc32)c1.O=C(O)C(F)(F)F` displayed an Inhibition of 7%.

For `CC(C)=CCN1CCC(C(=O)Nc2ccc(-c3nc4ccccc4[nH]3)cc2)CC1`, the Inhibition was found to be 0%.

`Oc1c(CN2CCCC(C(F)(F)F)C2)cc(Cl)c2ccccc12` (stereo not given) came in with an Inhibition of 53%.

As for `Cc1ccc(-c2nnc(-c3ccc(C(=O)NC4CCN(Cc5ccc(C#N)cc5)CC4)cc3)o2)cc1Br`, the Inhibition came to 7%.

In the case of `COc1cc(C=C(C2=NC(=O)CS2)c2nc3cccnc3n2C)ccc1O`, the Inhibition is 48%.

In turn, `O=c1cnc2ccc(F)cc2n1CCN1CCC(NCc2cc(-c3ccccc3)cs2)CC1` yielded an Inhibition of 14%.

On to `Cc1noc(C)c1-c1cccc(CNCc2ccc(-c3cccc(-c4nc5cccc(C)c5[nH]4)c3)cc2)c1.O=C(O)C(F)(F)F`, for which the Inhibition was determined as 94%.

Turning to `CC(C)(C)OC(=O)n1cc(C2CCN(CCCC34CCCc5cccc(c53)NC4=O)CC2)c2ccncc21` (stereo not given), the Inhibition is on record as 0%.

The compound `C[C@H]1CN(Cc2cccc(-c3cc(CNC(=O)c4cccc(C(=O)c5ccc(Cl)c(Cl)c5)c4)ccc3F)c2)CCN1` registered an Inhibition of 42%.

In the case of `O=c1cc(NCCCNC2CCCc3c2ccc2ccccc32)[nH]c2ccccc12` (stereo not given), the Inhibition is reported as 30%.

For `O=C(O)C(F)(F)F.c1cncc(CCNCc2cccc(-c3ccc(-c4nc5ccccc5[nH]4)s3)c2)c1`, the Inhibition is recorded as 97%.

For `CN(C)CC(O)C(c1ccccc1)c1ccc(Cl)cc1.O=C(O)CCC(=O)O` (stereo not given), the Inhibition was 4%.

`CCCCOc1cc2ncc(C(=O)OCC)c(O)c2cc1OCCCC` displayed an Inhibition of 96%.

Compound `CN(CCC(O)c1ccc(Cl)c(Cl)c1)CC1CC1C(=O)c1ccccc1` (stereo not given) returned an Inhibition of 96%.

`O=C(Nc1ccccc1-c1nc2ccccc2s1)C(Cl)(Cl)Cl` yielded an Inhibition of 99%.

`CCCC(CNCc1cccc(C)c1)CNc1cc(=O)c2ccccc2[nH]1` (stereo not given) had an Inhibition of 89%.

`COc1ccc(Nc2nccc(NCCNC(=O)Nc3cc(C)ccc3C)n2)cc1` had an Inhibition of 0%.

For the compound `Cc1cc(N(CCN2CCCCC2)CCN2CCCCC2)nc(Nc2ccc(Cl)cc2)n1.Cl`, the Inhibition stood at 79%.

`CC(=O)N(Cc1nc(-c2cc(Cl)c(Cl)s2)cs1)c1c(C)cccc1C` gave an Inhibition of 95%.

Compound `Cc1sc2ccc(Cl)cc2c1S(=O)(=O)Nc1ccc2nccc(N3CC(C)NC(C)C3)c2c1.Cl` (stereo not given) registered an Inhibition of 100%.

`CCc1sc(CN(CCCNc2cc(=O)c3ccccc3[nH]2)Cc2sc(CC)c(Br)c2-c2ccsc2)c(-c2ccsc2)c1Br.Cl`: the Inhibition worked out at 98%.

Compound `Cc1cc(N2CCCC2)nc(Nc2ccc(NC(=O)c3cccc(F)c3)cc2)n1` had an Inhibition of 28%.

In turn, `CCN(CC)CCNc1nccc(N(C)c2ccc(NC(=O)Nc3cc(C(F)(F)F)ccc3F)cc2)n1.O=C(O)C(F)(F)F` came in with an Inhibition of 25%.

Compound `COc1cccc(C(=O)Nc2ccc(Nc3nc(C)cc(N(C)C)n3)cc2)c1` showed an Inhibition of 33%.

Turning to `CS(=O)(=O)O.FC(F)(F)COc1ccc(CCNCCCCNCCc2ccc(OCC(F)(F)F)c3ccccc23)c2ccccc12`, the Inhibition turned out to be 70%.

As to `CCCCC(CC)NC(=O)[C@H]1CNCCN1C(=O)CCCc1ccccc1.O=C(O)C(F)(F)F` (stereo not given in full), the Inhibition worked out at 0%.

For `Cc1cc(CN2CCC(Nc3ncc(-c4ccsc4)c4nc(C(F)(F)F)ccc34)CC2)no1.Cl`, the Inhibition is 67%.

The compound `COc1ccc2[nH]ccc(=NN=Cc3ccccc3F)c2c1` showed an Inhibition of 98%.

Take `Cc1onc(-c2ccc(Cl)cc2)c1-c1ccnn1S(=O)(=O)c1ccc(Cl)cc1`: the Inhibition was determined as 99%.

For the compound `O=C(O)C(F)(F)F.OCC1CCN(Cc2ccc(-c3ccc(-c4nc5cc(C(F)(F)F)ccc5[nH]4)s3)cc2)CC1`, the Inhibition is given as 90%.

`Cc1cn(CC(=O)Nc2cccc(-c3cccc(-c4nc5cccc(C)c5[nH]4)c3)c2)c(=O)[nH]c1=O` came in with an Inhibition of 100%.

As to `O=C(N[C@@H](Cc1ccccc1)C(=O)O)c1cc(-c2ccc(F)cc2)no1.O=C(N[C@@H](Cc1ccccc1)C(=O)O)c1conc1-c1ccc(F)cc1`, the Inhibition is recorded as 49%.

The compound `FC(F)(F)c1cccc(-c2cc(NCCCn3ccnc3)nc(-c3ccncc3)n2)c1` gave an Inhibition of 100%.

With `CCn1c(-c2cc(C)on2)nc2cnc(Oc3ccc(C(=O)N4CC(=O)N(C)C4C(C)(C)C)cc3)cc21` (stereo not given), the Inhibition is reported as 57%.

`CCc1n[nH]c(C(=O)Nc2cccc(N3CCCC3)c2)c1C` came in with an Inhibition of 52%.

Compound `Oc1ccc(Nc2nc(NCc3ccccc3)c3ccccc3n2)cc1` came in with an Inhibition of 100%.

The values above are taken from ChEMBL document CHEMBL1157539, “Thousands of chemical starting points for antimalarial lead identification” (Nature, 2010).
